The list is not random: actives were taken first. Their share in the collection is about 4.2%.
PfHsp90 set2 = growth inhibition of PfHsp90-expressing yeast, primary screen, antimalarial PfHsp90 inhibitor project, S. cerevisiae, BacTiter-Glo luminescence, single point, set 2; 310,000 tested, 0.32% active; AID 504621, 2011; BacTiter-Glo ATP, 48 h; yeast lacking PDR1 and PDR3 efflux regulators; inhibition, % at 9.4 µM;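 active means every replicate shows inhibition above about 80%, whatever the replicate mean, limit read from the data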;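 further: 0% = DMSO neutral controls and 100% = 20 µM radicicol positive controls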
NALP3 yeast inh = NALP3 inflammasome inhibitors in reconstituted yeast, primary screen, luminescence, uHTS; Yeast reconstituted NLRP3/ASC/caspase-1, beta-gal luminescence, 24 h; inhibition, % at 10 µM; 330,000 tested, 0.39% active;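 active means inhibition of 50% or more; inactive means inhibition below 50%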;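 further: plate controls were induced DMSO wells for no effect and uninduced yeast grown without galactose for full effect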
TIM10 inh = growth inhibitors of isogenic TIM10 control yeast, primary screen, counter-screen for tim10-1 yeast inhibitor project, luminescence, uHTS; S. cerevisiae TIM10 strain growth, BacTiter-Glo luminescence, 24 h; 330,000 tested, 1.4% active; inhibition, % at 10 µM;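 active means inhibition of 40% or more at the single tested concentration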;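 further: wild-type TIM10 isogenic control strain grown at permissive 25 °C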
tim23-1 inh = growth inhibitors of tim23-1 mutant yeast, primary screen, luminescence, uHTS; S. cerevisiae tim23-1 growth, BacTiter-Glo luminescence, 24 h; inhibition, % at 20 µM; 330,000 tested, 1.3% active;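 active means growth inhibition of the mutant yeast at or above 50%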;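 further: temperature-sensitive mutant grown at 25 °C; plate controls were DMSO-treated mutant yeast for no effect and medium wells lacking yeast for full effect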
tim10-1 inh = growth inhibitors of tim10-1 mutant yeast, primary screen, luminescence, uHTS. inhibition, % at 20 µM. S. cerevisiae tim10-1 ts strain growth, BacTiter-Glo, 24 h. AID 463190, 2010. 330,000 tested, 2.2% active;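 active means inhibition of at least 40%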;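 further: mutant grown at 25 °C; 0% = DMSO wells with yeast and 100% = wells holding no yeast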
NALP1 inh = NALP1 inflammasome inhibitors in reconstituted yeast, colorimetric, S. cerevisiae, triplicate retest | S. cerevisiae NALP1/ASC/caspase-1 growth, X-gal OD620, 72 h | inhibition, % at 10 µM | 280,000 tested, 0.61% active | AID 2071, 2009; in the data active means inhibition mostly above about 24%, no sharp cut-off; inactive means mostly below about 32%
NALP3 yeast conf = NALP3 inhibitors retested in yeast, confirmation, luminescence, single concentration | shares compounds with NALP3 yeast inh | AID 435006, 2010 | 1,300 tested, 81% active | yeast expressing human NALP3 | inhibition, % at 10 µM; in the data active means inhibition above about 48%
Casp1 ASC ctr = CASP1-PYCARD signaling inhibition in yeast, confirmatory test, counterassay for NLRP3 inhibitor program, one-dose. shares compounds with NALP3 yeast inh. yeast expressing Caspase-1-ASC, luminescence counter screen. inhibition, % at 10 µM. 1,000 tested, 66% active. AID 488784, 2010
NALP3 retest = NALP3 inhibitors in yeast, repeat test, confirmation, luminescence, single concentration, retest | inhibition, % at 10 µM | yeast expressing human NALP3, luminescence read-out | shares compounds with NALP3 yeast inh | 1,000 tested, 53% active
tim10-1 confirm = growth inhibitors of tim10-1 mutant yeast, confirmation, single concentration, luminescence, S. cerevisiae; inhibition, % at 20 µM; S. cerevisiae tim10-1 ts strain growth, BacTiter-Glo, 24 h; shares compounds with tim10-1 inh; AID 463213, 2010; 7,400 tested, 56% active;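 active means inhibition of yeast growth at or above a set limit in either of two repeat tests at 20 µM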;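 further: tim10-1 mutant grown at permissive 25 °C to find synthetic lethal compounds; 0% = DMSO yeast wells and 100% = medium wells without yeast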
* hit, by the source's call; ! = not active in a repeat. Unless noted, no stated cut-off is given here; in the data, active means inhibition above about 50%; inactive means the rest.

For COc1cc(CSc2nc(-c3ccccc3)cc(=O)[nH]2)cc(OC)c1 the results were PfHsp90 set2 0, NALP3 yeast inh 3, TIM10 inh 19, tim23-1 inh 19, tim10-1 inh 20 and NALP1 inh 10.
O=C(CN(C1CCCCC1)S(=O)(=O)c1ccc(F)cc1)Nc1ccc2c(c1)OCO2 was read as PfHsp90 set2 10, NALP3 yeast inh 51*, TIM10 inh 22, tim23-1 inh 36, tim10-1 inh 45*, NALP1 inh -26, NALP3 yeast conf 56*, Casp1 ASC ctr 45, NALP3 retest 35 and tim10-1 confirm 21.
`O=C(c1ccc(CS(=O)Cc2cccc(Cl)c2)o1)N1CCN(C2CCCCC2)CC1` (stereo not given) gave PfHsp90 set2 2, NALP3 yeast inh 3, TIM10 inh -13, tim23-1 inh -12, tim10-1 inh -5 and NALP1 inh 5.
For COc1ccc(C(=O)NC(=S)NNC(=O)c2cccc(C)c2)cc1 the results were NALP3 yeast inh 51*, TIM10 inh 16, tim23-1 inh 23, tim10-1 inh 21, NALP3 yeast conf 48, Casp1 ASC ctr 49 and NALP3 retest 48.
COCCN1CCN(C(=O)c2cc(COc3ccc(Cl)cc3OC)on2)CC1 was read as PfHsp90 set2 7, NALP3 yeast inh 17, TIM10 inh 5, tim23-1 inh 7, tim10-1 inh 14 and NALP1 inh 3.
COCCCN(CC(=O)Nc1ccc(F)cc1)S(=O)(=O)c1cccs1 was read as PfHsp90 set2 -25, NALP3 yeast inh -3, TIM10 inh -3, tim23-1 inh 4 and tim10-1 inh -10.
O=c1cc(-c2ccccc2)[nH]n1-c1nc2ccccc2s1 was read as PfHsp90 set2 -42, NALP3 yeast inh 31, TIM10 inh -20, tim23-1 inh -20, tim10-1 inh -2 and NALP1 inh -2.
CCCSc1ccc2nc(-c3ccccc3)cn2c1 was read as PfHsp90 set2 40, NALP3 yeast inh 51*, TIM10 inh 27, tim23-1 inh 36, tim10-1 inh 45*, NALP1 inh 68, NALP3 yeast conf 61*, Casp1 ASC ctr 72*, NALP3 retest 61* and tim10-1 confirm 18.
Screening O=C(O)c1ccc(N=Nc2c(O)ccc3ncccc23)cc1 returned PfHsp90 set2 -24, NALP3 yeast inh 55*, TIM10 inh 15, tim23-1 inh 37, tim10-1 inh 42*, NALP1 inh -1, NALP3 yeast conf 82*, Casp1 ASC ctr 54*, NALP3 retest 53* and tim10-1 confirm 34*.
Screening CC(Oc1ccc(F)cc1)C(=O)Nc1nc(-c2ccccn2)cs1 (stereo not given) returned PfHsp90 set2 -15, NALP3 yeast inh 55*, TIM10 inh 27, tim23-1 inh 34, tim10-1 inh 42*, NALP3 yeast conf 73*, Casp1 ASC ctr 82*, NALP3 retest 74* and tim10-1 confirm 30.

Compound activity deposited in PubChem BioAssay by several laboratories.
